Holding throughout (set-up): species or system human, MV4-11 + K-562 + COLO205 + SK-N-BE2 + OVCAR-8
The subject of one assay is RPS6KB1. The conditions noted are these: read-out: apparent Kd, n = 1.
A further assay deals with ABL1. The conditions noted are these: read-out: apparent Kd, n = 1.
Another assay relates to ABL2. The conditions noted are these: read-out: apparent Kd, n = 1.
In a further assay the test system is BTK. The conditions noted are these: read-out: apparent Kd, n = 1.
For the next assay, the system named is EPHB1. The following applies: read-out: apparent Kd, n = 1.
A further assay relates to LCK. The following applies: read-out: apparent Kd, n = 1.
The subject of a further assay is MAP3K11. The conditions noted are these: read-out: apparent Kd, n = 1.
The test system of the next assay is PAK6. The following applies: read-out: apparent Kd; compound concentrations:100 nM and 1000 nM (sheet 'Samples'); n = 1.
The test system of a further assay is PTK6. The following applies: read-out: apparent Kd, n = 1.
A further assay has as its system RPS6KA3. The following applies: read-out: apparent Kd, n = 1.
A further assay concerns AURKB. The following applies: read-out: apparent Kd, n = 1.
For another assay, the system named is NUAK2. The conditions noted are these: read-out: apparent Kd, n = 1.
The next assay has as its system MAPK14. The following applies: read-out: apparent Kd, n = 1.
The subject of the next assay is ACVR1B. The following applies: read-out: apparent Kd, n = 1.
The test system of the next assay is CIT. The conditions noted are these: read-out: apparent Kd, n = 1.
Another assay relates to IRAK3. The following applies: read-out: apparent Kd; compound concentrations: 100 nM and 1000 nM (sheet 'Samples'), CATDS: 1.44351207371401E-2; n = 1.
The subject of another assay is PRKCA. The following applies: read-out: apparent Kd; compound concentrations: 100 nM and 1000 nM (sheet 'Samples'), CATDS: 6.3313527827085804E-3; n = 1.
Setting [1] is: compound concentrations:100 nM and 1000 nM (sheet 'Samples').

Read-outs that look alike come from different tables or passages of the source.

As to `CCOc1nccc2c1nc(-c1nonc1N)n2CC` [SB-737198], the potency estimated from few doses in the assay on RPS6KB1 (compound concentrations: 100 nM and 1000 nM (sheet 'Samples'), CATDS: 0.20646016989107699) was 1320 nM.

On to `Cl.Cl.NCC(C(=O)Nc1cc(Br)c(-c2ccnc3[nH]ccc23)s1)c1ccccc1.NCC(C(=O)Nc1cc(Br)c(-c2ccnc3[nH]ccc23)s1)c1ccccc1` (stereo not shown) [GSK1269851A], for which the potency estimated from few doses with ABL1 (setting [1]) is 1040 nM; in the assay with ABL2 (setting [1]), 433 nM; with BTK (setting [1]), 638 nM; with EPHB1 (setting [1]) it was 331 nM; in the assay on LCK (setting [1]) it was 519 nM; in the assay with MAP3K11 (setting [1]), 2030 nM. Besides, the potency estimated from few doses in the assay with PAK6 is 710 nM; with PTK6 (setting [1]), 1450 nM; in the assay on RPS6KA3 (setting [1]) it was 1840 nM.

`CN1C[C@@H]2Cn3c(c(C4=C(c5cn(C)c6ccccc56)C(=O)NC4=O)c4ccccc43)C[C@H]2C1.Cl` [RO0320234-001]: the potency estimated from few doses with ABL1 (setting [1]) is 93.7 nM; in the assay with ABL2 (setting [1]), 5.56 nM; in the assay with AURKB (setting [1]), 444 nM; in the assay on BTK (setting [1]) it was 86.7 nM; in the assay on EPHB1 (setting [1]) it was 10.4 nM; with LCK (setting [1]), 134 nM. Also, the potency estimated from few doses in the assay on NUAK2 (setting [1]) was 843 nM; with PAK6 it was 111 nM; in the assay with PTK6 (setting [1]), 970 nM; in the assay on RPS6KA3 (setting [1]), 2100 nM; in the assay on RPS6KB1 (setting [1]) it was 86.4 nM.

With `O=C1N=C(NCCc2ccc(Cl)cc2)S/C1=C\c1ccc2ncccc2c1` [RO4498479-000], the potency estimated from few doses is 536 nM in the assay on ABL1 (compound concentrations: 100 nM and 1000 nM (sheet 'Samples'), CATDS: 1.01576334348417E-2); 201 nM in the assay on ABL2 (compound concentrations: 100 nM and 1000 nM (sheet 'Samples'), CATDS: 1.7069961948359198E-2); 1200 nM in the assay on AURKB (compound concentrations: 100 nM and 1000 nM (sheet 'Samples'), CATDS: 7.59982177866047E-3); 297 nM in the assay on BTK (compound concentrations: 100 nM and 1000 nM (sheet 'Samples'), CATDS: 1.35831068182147E-2); 290 nM with EPHB1 (compound concentrations: 100 nM and 1000 nM (sheet 'Samples'), CATDS: 1.3764533210370701E-2); 313 nM with LCK (compound concentrations: 100 nM and 1000 nM (sheet 'Samples'), CATDS: 1.3202335772702E-2). Also, the potency estimated from few doses with MAP3K11 (compound concentrations: 100 nM and 1000 nM (sheet 'Samples'), CATDS: 8.9469693791647507E-3) was 733 nM; in the assay on NUAK2 (compound concentrations: 100 nM and 1000 nM (sheet 'Samples'), CATDS: 7.8006037154547897E-3) it was 1100 nM; in the assay on PTK6 (compound concentrations: 100 nM and 1000 nM (sheet 'Samples'), CATDS: 1.2314432114231401E-2) it was 357 nM; with RPS6KA3 (compound concentrations: 100 nM and 1000 nM (sheet 'Samples'), CATDS: 7.9720572811278097E-3) it was 1020 nM.

`Cl.NCc1ccc(-c2nc(-c3ccc(Cl)c(O)c3)c(-c3ccncc3)[nH]2)cc1` [SB-476429-A]: the potency estimated from few doses in the assay with MAPK14 (setting [1]) is 113 nM.

Take `CCn1c(-c2nonc2N)nc2c(-c3ccccc3)ncc(OCCCN)c21.CCn1c(-c2nonc2N)nc2c(-c3ccccc3)ncc(OCCCN)c21.O=C(O)C(F)(F)F.O=C(O)C(F)(F)F` [GSK260205A]: the potency estimated from few doses with ACVR1B (compound concentrations: 100 nM and 1000 nM (sheet 'Samples'), CATDS: 3.5352360337843801E-2) is 755 nM; in the assay on CIT (compound concentrations: 100 nM and 1000 nM (sheet 'Samples'), CATDS: 2.8413357389646399E-2), 1630 nM; in the assay on MAPK14 (compound concentrations: 100 nM and 1000 nM (sheet 'Samples'), CATDS: 4.1756268177550598E-2), 478 nM.

For `COc1cccc2c(-c3ccncc3)c(-c3ccc(F)cc3)nn12` [GW468513X], the potency estimated from few doses is 83.3 nM with ACVR1B (compound concentrations: 100 nM and 1000 nM (sheet 'Samples'), CATDS: 0.110012792882782); 539 nM with CIT (compound concentrations: 100 nM and 1000 nM (sheet 'Samples'), CATDS: 4.9718513038834899E-2); 42.8 nM in the assay with MAPK14 (compound concentrations: 100 nM and 1000 nM (sheet 'Samples'), CATDS: 0.16592681304069401).

For `Cc1cccc(-c2nc(Nc3ccncc3)c3sccc3n2)n1` [GW869641X], the potency estimated from few doses is 0.703 nM in the assay with ACVR1B (setting [1]) and 1100 nM in the assay with CIT (setting [1]).

Regarding `Fc1ccc(-c2c(-c3ccncc3)[nH]c3cccnc23)cc1` [RO1153853-000], the potency estimated from few doses in the assay on ACVR1B (compound concentrations: 100 nM and 1000 nM (sheet 'Samples'), CATDS: 6.54692284622726E-2) is 700 nM; in the assay with CIT (compound concentrations: 100 nM and 1000 nM (sheet 'Samples'), CATDS: 4.9233992215081297E-2), 1750 nM; with MAPK14 (compound concentrations: 100 nM and 1000 nM (sheet 'Samples'), CATDS: 9.4137479402045199E-2), 308 nM.

With `COc1ccc(Nc2ncc(C#N)c(Nc3ccccc3C(N)=O)n2)cc1N1CCN(C)CC1.Cl` [GSK1558669A], the potency estimated from few doses with ABL1 (compound concentrations: 100 nM and 1000 nM (sheet 'Samples'), CATDS: 1.2086196789939699E-2) was 112 nM; with ABL2 (compound concentrations: 100 nM and 1000 nM (sheet 'Samples'), CATDS: 8.4087803089845196E-3) it was 334 nM; with AURKB (compound concentrations: 100 nM and 1000 nM (sheet 'Samples'), CATDS: 1.8083134151289901E-2), 45.1 nM; in the assay on BTK (compound concentrations: 100 nM and 1000 nM (sheet 'Samples'), CATDS: 6.7250041234510503E-3), 871 nM; with IRAK3, 72.7 nM; in the assay on LCK (compound concentrations: 100 nM and 1000 nM (sheet 'Samples'), CATDS: 1.44418733031309E-2), 72.7 nM. Moreover, the potency estimated from few doses in the assay on MAP3K11 (compound concentrations: 100 nM and 1000 nM (sheet 'Samples'), CATDS: 2.8050644020512099E-2) is 20.5 nM; in the assay on NUAK2 (compound concentrations: 100 nM and 1000 nM (sheet 'Samples'), CATDS: 2.1181549202491899E-2), 33.3 nM; with PRKCA, 1220 nM; in the assay with PTK6 (compound concentrations: 100 nM and 1000 nM (sheet 'Samples'), CATDS: 1.8195014804837699E-2), 44.6 nM; with RPS6KA3 (compound concentrations: 100 nM and 1000 nM (sheet 'Samples'), CATDS: 1.2141837427484699E-2), 110 nM; in the assay with RPS6KB1 (compound concentrations: 100 nM and 1000 nM (sheet 'Samples'), CATDS: 6.0370811384274602E-3), 1680 nM.

The record behind these values is publication PMC11062922 (Nature Chemical Biology, 2023).
